# Screening data (PubChem BioAssay)
# The entries come from a sample that favours hits as a whole.
# aSyn yeast rescue: inhibitors of alpha-synuclein toxicity in yeast; S. cerevisiae alpha-synuclein toxicity rescue, BacTiter-Glo growth, 24 h; Potency, µM (top dose mostly 46.1 µM), most hits filed as activators; 94,000 compounds, 0.02% hits; AID 1347070; active = well fitted activation curve with a large enough effect
#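 Growth restoration measured by BacTiter-Glo luminescence after 24 hr at 30 deg C; alpha-synuclein yeast, raffinose-pregrown to mid-log, were added at OD600=0.02 in galactose medium onto pinned compounds.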
# Numbers stand for hits; – = inactive.
SMILES,aSyn yeast rescue
COc1ccccc1NC(=O)Cn1c(=O)n(Cc2ccc3c(c2)OCO3)c(=O)c2oc3ccccc3c21,–
Cc1ccc2oc(=O)c3cc(C(=O)NCc4ccc(Cl)cc4)sc3c2c1,–
Cc1ccc(CNC(=O)c2cc3c(=O)oc4ccc(C)cc4c3s2)cc1,–
Cc1cccc(N2CCN(S(=O)(=O)c3cc(C(=O)Nc4ccccc4Cl)ccc3F)CC2)c1C,–
CCOc1ccc(NC(=O)CN2C(=O)C(c3ccccc3)=NC23CCCCCC3)cc1,–
CC(C)CCOc1ccc(Cn2c(=O)sc3ccccc32)cc1,–
CCCN(CCC)CCCNC(=O)c1cc2c(=O)oc3ccc(C)cc3c2s1,12.6µM
O=C(NC1(C(F)(F)F)C(=O)Nc2c1c(=O)[nH]c(=O)n2CCc1ccccc1)c1ccc(Cl)cc1Cl (configuration not stated),–
Cc1nc2scc(C)n2c(=O)c1S(=O)(=O)Nc1cccc(C(F)(F)F)c1,11.2µM
Cc1cccc2sc(N(Cc3cccnc3)C(=O)c3ccco3)nc12,–
COc1ccc(C(=O)Nc2cccc(-c3nc4cccnc4s3)c2C)c(OC)c1,–
CCOc1ccccc1C1C(C(=O)Nc2ccccc2)=C(C)Nc2nc(SCC(=O)c3ccc(C)cc3)nn21 (configuration not stated),–
O=C(CCSCc1cccc(Cl)c1)NCc1ccc(F)cc1Cl,28.2µM
COc1cccc(-c2nc(CS(=O)(=O)CC(=O)NCc3cccc(Cl)c3)c(C)o2)c1,–
CC(=O)c1c(C)oc2c(Cl)cc(NS(=O)(=O)c3cc(C)c(C)cc3C)cc12,–
O=C(CCSCc1ccccc1Cl)NCc1ccc(F)cc1Cl,–
O=C(CC1N=C2c3ccccc3N=C(SCC(=O)Nc3ccccc3F)N2C1=O)NCc1ccc2c(c1)OCO2 (configuration not stated),–
O=S(=O)(NCCSc1nnnn1-c1ccccc1)c1ccc(F)cc1,–
COc1ccc(C(=O)N2CCN(c3nc4c(C)c(Cl)ccc4s3)CC2)c(OC)c1,16µM
COc1cc(NC(=O)Cn2ccn(-c3cc(C)cc(C)c3)c(=O)c2=O)cc(OC)c1,–
CCN1C(=O)CC(C(=O)Nc2ccc(OC)cc2)SC1=Nc1ccc(C)c(C)c1 (configuration not stated),–
Cc1cc(Br)cc2c1N(Cc1ccccc1OC(C)C)C(=O)C2=O,–
O=C(NCCc1cccs1)c1ccc(Cn2c(SCc3ccc(F)cc3)nc3cccnc32)cc1,–
Cc1ccc2nc(N(Cc3cccnc3)C(=O)Cc3ccccc3)sc2c1,–
Cc1c(Cl)ccc2sc(N3CCN(C(=O)C(C)C)CC3)nc12,–
SMILES,aSyn yeast rescue
CC(C)CCn1c(=O)c2sccc2n2c(CCCC(=O)NC(C)c3ccccc3)nnc12 (configuration not stated),–
CCN(CC)CCNC(=O)Nc1ccc2c(c1)N(Cc1ccccc1)C(=O)c1ccccc1S2,–
CCc1ccc(OCCCSc2nc(-c3ccc(C(C)(C)C)cc3)nc3cc(=O)[nH]n23)cc1,–
Cc1ccc(/C=C(\C#N)c2nc3ccccc3c(=O)[nH]2)cc1,–
Cc1c(-c2nnc(SCC(=O)Nc3ccc(Cl)cc3)o2)nnn1-c1ccc(F)cc1,–
COc1ccc(CCNC(=O)CCc2c(C)c3cc4c(C)coc4c(C)c3oc2=O)cc1OC,–
Cc1ccc2c(c1)-c1onc(C(=O)N3CCN(c4cc(Cl)ccc4C)CC3)c1CO2,–
Cc1cc(C)cc(NC(=O)c2ccc3oc(=O)c(S(=O)(=O)c4ccc(F)cc4)cc3c2)c1,–
COc1ccccc1C1=Nn2c(nc3sc(C(=O)Nc4ccccc4Cl)c(C)c3c2=O)SC1,–
COc1ccccc1CNC(=O)c1ccc(Cn2c(SCc3ccccc3)nc3cccnc32)cc1,–
Cc1cc(C)c2nc(N(Cc3cccnc3)C(=O)Cc3ccccc3)sc2c1,13µM
Cc1oc(-c2ccc(Cl)cc2)nc1CSCC(=O)NCc1ccccc1Cl,–
Cc1ccc(NC(=O)C2CCN(c3nc(-c4ccc(C(C)C)cc4)no3)CC2)c(Cl)c1,–
CCn1c2c(c(=O)n3ncc(C(=O)Nc4ccc(OC(F)(F)F)cc4)c13)CN(Cc1ccc(OC)cc1)CC2,–
Cc1cc(Nc2ccc(F)cc2)nc(-n2nc(C)cc2C)n1,–
Cc1ccc(C(=O)c2cn(Cc3ccccc3C)c3nc(C)ccc3c2=O)cc1,–
O=C(CCSCc1ccc(Cl)cc1)NCc1ccc(F)cc1Cl,–
CCOc1ccc(C(=O)c2cn(CC(=O)Nc3ccc4c(c3)OCCO4)c3ccc(OC)cc3c2=O)cc1,–
COc1cc2ccccc2cc1C(=O)N1CCN(c2nc3c(C)cc(C)cc3s2)CC1,–
Cc1ccc(C)c(CNC(=O)c2cnc3sc(N4CCCC4)nn3c2=O)c1,–
CCOC(=O)c1scc(-c2ccccc2)c1S(=O)(=O)Nc1ccccc1OC,–
Cc1nc2scc(C)n2c(=O)c1S(=O)(=O)Nc1cccc(O)c1,–
COc1ccccc1CNC(=O)C1CCN(c2nn3c(=O)cc(C)nc3s2)CC1,–
Cc1ccc(CS(=O)(=O)c2cn(CC(=O)N(C)c3ccccc3)c3ccccc23)cc1,–
CC(=O)N1CCN(c2csc3ccc(Br)cc3c2=O)CC1,–
